From PubChem BioAssay
RORgamma inh = inhibitors of mouse ROR gamma transcriptional activity; P51450; Drosophila S2 Gal4-RORgamma UAS-luciferase reporter, 20 h; Potency, µM (top dose mostly 53.6 µM), without a hit: at the highest dose activity change, negative = inhibition, most hits filed as inhibitors; hit rate 5.4% among 310,000; note: nearly all actives have a fitted effect of over 60% in size
Target sequence (P51450 whole entry, looked up, the tested form may be a part): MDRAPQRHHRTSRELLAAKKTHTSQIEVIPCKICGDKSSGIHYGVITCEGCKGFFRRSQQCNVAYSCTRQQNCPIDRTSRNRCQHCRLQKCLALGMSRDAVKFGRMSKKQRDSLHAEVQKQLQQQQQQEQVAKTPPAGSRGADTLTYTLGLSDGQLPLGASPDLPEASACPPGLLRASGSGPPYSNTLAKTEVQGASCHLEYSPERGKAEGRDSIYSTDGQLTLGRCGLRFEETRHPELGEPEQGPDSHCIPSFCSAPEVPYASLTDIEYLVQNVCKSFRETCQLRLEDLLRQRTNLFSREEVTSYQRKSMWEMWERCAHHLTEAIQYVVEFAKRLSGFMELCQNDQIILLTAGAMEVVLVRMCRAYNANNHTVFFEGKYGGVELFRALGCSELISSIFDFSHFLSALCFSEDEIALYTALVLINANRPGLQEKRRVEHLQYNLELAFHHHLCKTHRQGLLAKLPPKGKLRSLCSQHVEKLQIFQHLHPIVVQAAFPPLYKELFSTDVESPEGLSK
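Stable Schneider cell line, Gal4 DNA-binding domain fused to ROR gamma, UAS-luciferase. Cmpd 1 hr RT → CuSO4 700 uM final → 20 hr RT → luciferase reagent 10 min → luminescence.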
ELG1 repair inh = ELG1-dependent DNA repair inhibition | HEK293T ELG1-luciferase reporter, luminescence, 16 h; DNA damage induced by 5-fluorouridine | Potency, µM (highest dose often 46.1 µM), for inactives: at the top dose activity change, negative = inhibition, hits mostly inhibitors | hit rate 2.3% among 330,000; note: nearly all actives have a fitted effect of over 55% in size
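Step one: seed 2,000 cells per well. Step two: pin-transfer compound or DMSO alongside 5-fluorouridine. Step three: incubate 16 hr, 37 °C, 5% CO2. Step four: add ONE-Glo, wait 30 min, read luminescence.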
Gal4-VP16 FLuc = counter-screen for ROR gamma inhibitors: Gal4-VP16 reporter | AID 2546 | Drosophila S2 Gal4-VP16 UAS-luciferase, luminescence, 20 h | Potency, µM (doses to about 53.6 µM), without a hit: at the highest dose activity, negative = inhibition, hits mostly inhibitors | hit rate 3.5% among 310,000;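 note: Gal4-VP16 expression switched on by copper sulfate through the metallothionein promoter; nearly all actives have a fitted effect of over 50% in size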
DT40 TDP1 CPT = growth inhibition of DT40 Tdp1-/-;hTDP1 cells with camptothecin (screen for TDP1 inhibitors) | chicken DT40 Tdp1-/-;hTDP1 cells + 20 nM CPT, ATP luminescence, 48 h | Potency, µM (series often up to 46.2 µM), for the others: top-dose activity change, negative = growth inhibition, most hits filed as inhibitors | hit rate 12% among 420,000 | AID 686979; note: nearly all actives have a fitted effect of over 55% in size
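Chicken DT40 Tdp1-/- cells stably complemented with human TDP1 were seeded at 400 cells/well in medium containing 20 nM camptothecin, exposed to pin-transferred compounds, and grown at 37 °C for at least 48 hr. Viability was read as ATP luminescence.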
ALOX12 inh = blocks human arachidonate 12S-lipoxygenase | Potency, µM (series often up to 108 µM), for inactives: at the top dose activity change, negative = inhibition, usual class: inhibitors | AID 1671190 | P18054 | hit rate 1.1% among 580,000 | purified 12hLO, xylenol orange hydroperoxide absorbance
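Hydroperoxide product was detected by ferrous iron/xylenol orange as the 573 to 405 nm absorbance ratio. Arachidonic acid at 40 uM (final) was turned over for 30 min at room temperature by 150 nM human 12hLO, pH 7.0 Hepes buffer, after 15 min compound preincubation.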
DT40 TDP1 no CPT = qHTS for Inhibitors of human tyrosyl-DNA phosphodiesterase 1 (TDP1): qHTS in cells in absence of CPT | AID 686978, 2013 | DT40 Tdp1-/- hTDP1 cells, no CPT, ATP luminescence, 48 h | Potency, µM (doses to about 46.2 µM), without a hit: at the highest dose activity change, negative = growth inhibition, hits mostly inhibitors | hit rate 15% among 420,000; note: nearly all actives have a fitted effect of over 55% in size
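DT40 Tdp1-/-;hTDP1 cells, no CPT (DMSO vehicle only), 400 cells/well; compounds pin-transferred; ≥48 hr, 37 °C; CellTiter-Glo 30 min RT dark, luminescence read.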
Starred values were filed as active, the others as inactive; [ ] = another dose, or the depositor's remark. Most compounds without a hit are left out; they make up all but 15% or so of the library. Calls come from the whole dose curve; as a rule, active = well fitted curve in the direction sought with a large enough effect; inconclusive = small, poorly fitted or top-dose-only effect, or another doubt; inactive = no such curve, though single readings can be large; an effect the other way counts as inactive or inconclusive. % is set by controls: 0 for no effect and ±100 for the full control effect; potency is the fitted concentration of half-maximal effect.

`COc1ccc(C2CC(c3cccs3)=NN2C(=O)CSC2=NN3CCCC(=O)N=C3S2)cc1` (stereo not drawn) gave RORgamma inh 1%, ELG1 repair inh -15%, Gal4-VP16 FLuc 15%, DT40 TDP1 CPT inconclusive, ALOX12 inh 37% and DT40 TDP1 no CPT inconclusive.
For O=C(CSc1nc(Nc2ccccc2)nc(N2CCOCC2)n1)Nc1ccc(Br)cc1F the results were RORgamma inh -8%, ELG1 repair inh 1%, Gal4-VP16 FLuc 2%, DT40 TDP1 CPT inconclusive, ALOX12 inh 0% and DT40 TDP1 no CPT 18µM*.
Screening O=[N+]([O-])c1cccc(/C=N/Nc2cc(N3CCOCC3)ncn2)c1 returned RORgamma inh 10%, ELG1 repair inh 13%, Gal4-VP16 FLuc 3%, DT40 TDP1 CPT inconclusive, ALOX12 inh 20% and DT40 TDP1 no CPT inconclusive.
For COc1ccc2c(c1)c1nnc(SC)nc1n2C the results were RORgamma inh 13%[10 µM], ELG1 repair inh inconclusive, Gal4-VP16 FLuc 1%, DT40 TDP1 CPT -12%, ALOX12 inh 0% and DT40 TDP1 no CPT -19%.
For CCN(CC)c1ccc(NC(=O)c2cc(OC)cc(OC)c2)c(C)c1 the results were RORgamma inh 10%, ELG1 repair inh 15%, Gal4-VP16 FLuc 3%, DT40 TDP1 CPT 1.3µM*, ALOX12 inh -12% and DT40 TDP1 no CPT 1.3µM*.
CCCN1C(=O)/C(=C/c2ccco2)SC1=Nc1ccc(OC)cc1 was read as RORgamma inh -1%, ELG1 repair inh inconclusive, Gal4-VP16 FLuc -14%, DT40 TDP1 CPT -23% and DT40 TDP1 no CPT inconclusive.
CC(NC(=O)NCCNc1ncccn1)c1ccccn1 (stereo not drawn) was read as ALOX12 inh -11%.
For CC(=O)c1ccc(OCC(O)CN(C)CCOc2ccc(Br)cc2)cc1 (stereo not drawn) the results were RORgamma inh -1%, ELG1 repair inh inconclusive, Gal4-VP16 FLuc 4%, DT40 TDP1 CPT inconclusive, ALOX12 inh -6% and DT40 TDP1 no CPT inconclusive.
`COc1ccccc1-n1cnc2cc(NCc3ccco3)ccc21` gave RORgamma inh inconclusive, ELG1 repair inh inconclusive, Gal4-VP16 FLuc 24%, DT40 TDP1 CPT 1.5µM*, ALOX12 inh 0% and DT40 TDP1 no CPT 1.3µM*.
For Cc1ccc(Cn2ccc(NC(=O)c3noc4c3CCc3ccccc3-4)n2)cc1 the results were RORgamma inh 7%, ELG1 repair inh 16%, Gal4-VP16 FLuc -3%, DT40 TDP1 CPT -1%, ALOX12 inh 0% and DT40 TDP1 no CPT -7%.
For Cc1ccc(-n2ncc3c(Nc4ccc(Oc5ccccc5)cc4)ncnc32)c(C)c1 the results were DT40 TDP1 CPT 16µM*, ALOX12 inh inconclusive and DT40 TDP1 no CPT 23µM*.
For CC(C)C(=O)N1CCCC2(CNS(=O)(=O)c3cccnc3O2)C1 (stereo not drawn) the results were ALOX12 inh 2%[6.33 µM].
`Cc1ccccc1C(=O)N1CCC(c2nc3ccccc3o2)CC1` gave ALOX12 inh -6%.
Screening O=C(CC1CCCN(c2cn[nH]c(=O)c2)C1)NCc1cccs1 (stereo not drawn) returned ALOX12 inh 39%.
`Cc1[nH]n(-c2ncc(-c3ccc(Cl)cc3)s2)c(=O)c1C(c1ccc(Cl)cc1)C(C#N)C#N` (stereo not drawn) gave RORgamma inh 14µM*, ELG1 repair inh inconclusive, Gal4-VP16 FLuc inconclusive, DT40 TDP1 CPT -23% and DT40 TDP1 no CPT inconclusive.
COc1ccc(Cl)cc1N1C(=O)[C@@H]2C[C@@H](NC(=O)Cc3cccs3)CCN2C1=O was read as ALOX12 inh -2%[176 µM].
Screening COC(=O)c1ccc(CSc2nc3ccccc3c(=O)n2C)o1 returned RORgamma inh -27%, ELG1 repair inh 3%, Gal4-VP16 FLuc 0%, DT40 TDP1 CPT 15µM*, ALOX12 inh inconclusive and DT40 TDP1 no CPT inconclusive.
For COc1cccc(CN2C(=O)C3(CCOCC3)CC2c2nnnn2C(C)(C)C)c1 (stereo not drawn) the results were ALOX12 inh 28%.
`COC(=O)Cn1c(CCS(=O)(=O)c2ccc(Cl)cc2)nc2ccccc21` gave RORgamma inh 3.5µM*, ELG1 repair inh -12%, Gal4-VP16 FLuc 4%, DT40 TDP1 CPT -7%, ALOX12 inh 0% and DT40 TDP1 no CPT inconclusive.
`O=C(c1cc(C2CC2)[nH]n1)N1CCC2(CC1)NC(=O)N(c1cccc(F)c1)N2` gave ALOX12 inh 11µM*.
`CC1=C(C(=O)N(C(C)C)C(C)C)CC(CC(=O)NCCCCc2ccccc2)C(=O)N1Cc1ccccc1` (stereo not drawn) gave DT40 TDP1 CPT inconclusive, ALOX12 inh 1% and DT40 TDP1 no CPT 23µM*.
COc1ccc(OC)c(-c2nc3c(C)n[nH]c(=O)c3[nH]2)c1 was read as RORgamma inh -11%, ELG1 repair inh 6.5µM*, Gal4-VP16 FLuc -14%, DT40 TDP1 CPT inconclusive, ALOX12 inh -6% and DT40 TDP1 no CPT inconclusive.
For CCSc1ccc([C@@H]2[C@@H]3C(=O)N(CC)C(=O)[C@@H]3[C@]3(C(=O)OC)CCCN23)cc1 the results were ELG1 repair inh 15%, DT40 TDP1 CPT inconclusive, ALOX12 inh inconclusive and DT40 TDP1 no CPT 23µM*.
O=S(=O)(NCc1ccncc1)c1ccccc1 was read as RORgamma inh 18%, ELG1 repair inh inconclusive, Gal4-VP16 FLuc 16µM*, DT40 TDP1 CPT 23µM*, ALOX12 inh 37% and DT40 TDP1 no CPT 8.2µM*.
`COc1cccc(NC(=O)Cn2nc(Cc3cccnc3)c3ccccc3c2=O)c1` gave RORgamma inh -1%, ELG1 repair inh -8%, Gal4-VP16 FLuc -12%, DT40 TDP1 CPT -7%, ALOX12 inh 11% and DT40 TDP1 no CPT inconclusive.
Cc1ccc(CN2CCCOCCNC(=O)CC2)s1 was read as ALOX12 inh 12%.
Screening O=C(N/N=C\c1cc(Br)c(Br)o1)c1cncc(Br)c1 returned RORgamma inh 1.4µM*, ELG1 repair inh -14%, Gal4-VP16 FLuc 2µM*, DT40 TDP1 CPT inconclusive, ALOX12 inh 4% and DT40 TDP1 no CPT inconclusive.
Cc1ccc(-c2[nH]c(-c3ccc(F)cc3)nc2SCC(=O)Nc2nccs2)cc1 was read as ALOX12 inh 8%.
CC(C)(C)c1cc(C(=O)OCCN2CCCCC2)cc(C(C)(C)C)c1 was read as ALOX12 inh 7.1µM*.
For CS(=O)(=O)N1CCN2C(=O)N(C3CCCCC3)C[C@H]2C1 the results were ALOX12 inh 24%[176 µM].
